HPGD block – HPGD (human) dehydrogenase inhibition | purified HPGD, NADH fluorescence kinetic, PGE2 substrate | P15428 | hit rate 4.3% among 150,000 | Potency, µM, without a hit: at the top dose activity change, negative = inhibition, usual class: inhibitors; active = well fitted inhibition curve with a large enough effect, not every such curve was filed as active; inconclusive = small, poorly fitted or top-dose-only effect, or another doubt; inactive = no such curve, though single readings can be large or run the other way; also: potency is read from the fitted curve at half-maximal effect
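20 nM HPGD preincubated 15 min at room temperature with compound in 50 mM Tris-HCl pH 8, 0.01% Tween 20. Started with 1 mM NAD+ and 30 uM prostaglandin E2; NADH fluorescence (360/450 nm) read 5 times over 30-s intervals, last minus first.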
ALOX12 inhib – 12-hLO (ALOX12) enzyme inhibition; purified 12-hLO, xylenol orange hydroperoxide absorbance; Potency, µM (highest dose often 57.1 µM), without a hit: at the highest dose activity change, negative = inhibition, actives largely listed as inhibitors; hit rate 0.12% among 150,000; also: potency is read from the fitted curve at half-maximal effect; nearly all actives have a fitted effect of over 55% in size
Target sequence (P18054 whole entry, looked up): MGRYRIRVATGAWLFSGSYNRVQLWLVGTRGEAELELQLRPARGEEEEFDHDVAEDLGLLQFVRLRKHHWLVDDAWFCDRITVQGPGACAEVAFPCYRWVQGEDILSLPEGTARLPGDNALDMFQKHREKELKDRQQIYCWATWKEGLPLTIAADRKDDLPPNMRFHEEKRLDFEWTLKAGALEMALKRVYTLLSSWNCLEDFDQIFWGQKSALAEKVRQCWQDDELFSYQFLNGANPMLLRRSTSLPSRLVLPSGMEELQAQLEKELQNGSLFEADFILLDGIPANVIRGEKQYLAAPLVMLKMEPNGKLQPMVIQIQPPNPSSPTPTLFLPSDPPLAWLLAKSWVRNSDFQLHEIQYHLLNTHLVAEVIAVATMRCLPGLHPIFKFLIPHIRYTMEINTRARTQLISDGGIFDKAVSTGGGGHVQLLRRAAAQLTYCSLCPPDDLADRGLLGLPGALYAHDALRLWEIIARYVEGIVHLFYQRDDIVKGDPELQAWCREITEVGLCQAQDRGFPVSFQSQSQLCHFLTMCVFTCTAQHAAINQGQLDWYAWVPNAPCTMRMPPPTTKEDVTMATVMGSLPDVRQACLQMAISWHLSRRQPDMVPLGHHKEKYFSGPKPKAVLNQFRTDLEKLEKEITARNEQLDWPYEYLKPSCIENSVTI
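Xylenol orange chromogenic assay: hydroperoxide from 12hLO oxidises Fe(II), giving red-shifted Fe(III)-XO absorbance. Conditions: 150 nM enzyme, 40 uM arachidonic acid, 25 mM Hepes pH 7.0, 0.01% Triton X-100, 30 min, room temperature.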
GLA inh pH 4.5 – alpha-galactosidase A (human) inhibition, pH 4.5 | purified enzyme, 4-MU-alpha-Gal fluorescence, pH 4.5 | activity change, negative = inhibition, % at 105 µM | 230,000 tested, under 10 active | AID 1467;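 also: 0% = full activity with enzyme and -100% = basal without enzyme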
GLA spleen mod – inhibitors or activators of human alpha-galactosidase in spleen homogenate | hit rate 0.008% among 240,000 | human spleen homogenate, 4MU-alpha-Gal fluorescence, 40 min | Potency, µM (series often up to 80 µM), without a hit: top-dose activity change, negative = inhibition, usual class: inhibitors;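 also: potency is read from the fitted curve at half-maximal effect; 0% = enzyme with vehicle and -100% = no enzyme basal signal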
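qHTS titration in buffer at pH 5.0. Alpha-galactosidase activity in spleen homogenate was measured via 4-methylumbelliferone release from 1 mM fluorogenic substrate after 40 min at 37C and a pH 10 stop. AC50 came from Hill fits of control-normalized data.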
ALDH1A1 inh – inhibitors of human aldehyde dehydrogenase 1A1 | P00352 | Purified ALDH1A1, NADH fluorescence, propionaldehyde substrate | Potency, µM (titrated, usually from 75.3 µM), without a hit: at the highest dose activity, negative = inhibition, most hits filed as inhibitors | hit rate 7.3% among 220,000 | AID 1030; active = well fitted inhibition curve with a large enough effect, not every such curve was filed as active; inconclusive = small, poorly fitted or top-dose-only effect, or another doubt; inactive = no such curve, though single readings can be large or run the other way;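 also: potency is read from the fitted curve at half-maximal effect; plate controls were no enzyme wells and a reference inhibitor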
PNC inhibitor – blocks assembly of the perinucleolar compartment. hit rate 3.1% among 140,000. activity change (PNC), negative = inhibition, % at 10 µM. AID 2417. PC3M PTB-GFP, PNC prevalence imaging, 16 h; stronger effect = lower value;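 active = readout at or below -70, meaning at least 70% loss of cells showing the perinucleolar compartment, a nuclear body marking cancer cells; inconclusive = readout between -30 and a set limit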;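 also: plate controls were DMSO wells for no effect and camptothecin positive control wells for full effect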
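Compounds are pinned in duplicate onto adhered PC3M cells stably expressing GFP-tagged PTB and incubated 16 h at 37 C. Cells are then fixed, nuclei stained with Hoechst, and PNC-positive cells counted.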
* marks the source's active call; other numbers are inactive results; ? = inconclusive; nt = not tested or not shown; [ ] = remark or other dose. Compounds with a hit are over-represented: about 10% of the library has one in this group of screens. Unless noted, calls follow the shape of the dose curve; as a rule, active = well fitted curve in the direction sought with a large enough effect; inconclusive = small, poorly fitted or top-dose-only effect, or another doubt; inactive = no such curve, though single readings can be large; an effect the other way counts as inactive or inconclusive. Unless noted, % is scaled to controls: 0 for no effect and ±100 for the full control effect.

SMILES	HPGD block	ALOX12 inhib	GLA inh pH 4.5	GLA spleen mod	ALDH1A1 inh	PNC inhibitor
NC(=NCCC[C@H](N)C(=O)O)NO	3.3%	-2.5%	-1.6	12.0%	-6.5%	nt
CCc1cc2c(nc1CC)CCN(CC/C(C)=N/O[C@@H](C)c1cn([C@H](CO)Cc3ccccc3)nn1)C2	nt	nt	nt	-1.9%[17.5 µM]	-0.9%[13.5 µM]	nt
CC(C)(CO)[C@@H](O)C(=O)NCCCO	-11.4%	-1.5%[0.00818 µM]	7.5	6.5%	1.8%	nt
CC(=O)Nc1nnc(Cc2ccccc2)s1	-12.8%	-2.6%	6.9	5.7%	0.5%	-13.3
CCCCCC(=O)NNC(=S)NC(=O)c1ccccc1[N+](=O)[O-]	nt	nt	-21.6	-18.7%	-7.4%	nt
CC(C)(C)c1ccc(C(=O)c2c[nH]c(C(=O)NCC3CCCO3)c2)cc1 (stereo not drawn)	12.6µM*	0.7%	3.5	-0.1%	-1.2%	25.8
NC(N)=NC(N)=Nc1ccc(S(N)(=O)=O)cc1	-1.3%	0.1%[11.4 µM]	nt	nt	3.7%[13.5 µM]	nt
Cc1ccc(NC2c3ncccc3C(=O)N2Cc2ccco2)c(C)c1 (stereo not drawn)	nt	nt	1.3	1.1%	-2.2%	nt
COc1ccc(Cl)cc1C(=O)NNC(=S)NC(=O)c1cc(-c2ccccc2)nc2ccccc12	?	3.0%	-12.1	12.9%	31.6µM*	52.9
COc1ccc(N2C(=O)[C@@H]3[C@H](C2=O)[C@H]2c4ccccc4C=CN2[C@@H]3C(C)=O)cc1	?	-2.0%	-0.2	-4.0%	31.6µM*	33.9
Cc1cc([N+](=O)[O-])nn1CC(=O)Nc1nccs1	-7.2%	2.5%	-5.5	3.4%	-1.3%	-89.2*
O=[N+]([O-])c1ccccc1-c1ccc(C(=S)N2CCCCC2)o1	nt	nt	-10.9	-2.5%	22.4µM*	nt
Cc1cc(C)n(-c2nc3ccccc3nc2N2CCN(C(=O)c3ccccc3)CC2)n1	0.1%	-5.4%	-9.0	-3.5%	12.6µM*	-28.5
O=C(c1ccccc1)N1CCN(CC(O)Cn2ccc3ccccc32)CC1 (stereo not drawn)	nt	nt	4.0	6.5%	nt	nt
O=C(COc1ccccc1)N(Cc1ccco1)C1CCS(=O)(=O)C1 (stereo not drawn)	-11.0%	-1.6%	5.7	-9.4%	22.4µM*	-3.9
Oc1ccc(N=Cc2ccc(OCc3ccccc3)cc2)cc1	nt	nt	2.4	-2.5%	20µM*	nt
Fc1cccc(Cl)c1CSc1nnc(CN2CCOCC2)n1-c1ccccc1	1.1%	-1.8%	-7.0	-2.4%	0.4%	20.6
Cc1c(NC(=O)c2cc(-c3cccs3)on2)c(=O)n(-c2ccccc2)n1C	-6.6%	-8.5%	1.5	1.3%	31.6µM*	?
COC(=O)NCC(c1cccnc1)N1CCOCC1 (stereo not drawn)	-2.2%	-1.7%	-1.2	-2.1%	?	0.7
O=C(c1ccco1)N1CCC2(CC1)CN(c1ccc(-c3ccccc3)cc1)C2	-10.4%	-4.1%	nt	-14.5%	-8.4%	nt
O=C(Nc1ccccc1)C1=C[C@H](C2CCCCC2)C[C@H](OCc2ccc(CO)cc2)O1	nt	nt	-3.0	-7.4%	0.5%	nt
O=C(NCc1ccccn1)C(=O)Nc1cccc2ccccc12	nt	nt	1.7[21.1 µM]	-5.0%	-12.0%	nt
O=C(COc1ccccc1Cl)N1CCN(c2ccc([N+](=O)[O-])c(N3CCOCC3)c2)CC1	-16.7%	-0.8%	-16.3	-15.8%	11.2µM*	?
Cc1cc([N+](=O)[O-])cc2c1NC(=O)C2(O)N1CCCCCC1 (stereo not drawn)	-11.2%	1.9%	-14.6	-7.3%	22.4µM*	62.0
Cc1ccc(S(=O)(=O)Nc2ccc(Cl)cc2C(=O)c2ccc(F)cc2)cc1	-10.5%	-12.7%	-1.1	0.2%	-10.9%	19.3
SMILES	HPGD block	ALOX12 inhib	GLA inh pH 4.5	GLA spleen mod	ALDH1A1 inh	PNC inhibitor
CN1c2ccccc2C(C)(C)C12CC(c1cccc(S(=O)(=O)N3CCCC3)c1)=NO2 (stereo not drawn)	-20.8%	1.0%	-6.5	6.5%	-10.4%	-117.0*
CCN(C(=O)c1ccc(Cl)c([N+](=O)[O-])c1)c1ccccc1	nt	nt	19.2	3.5%	12.6µM*	nt
CN1C(=O)/C(=C/c2ccc(-c3ccccc3[N+](=O)[O-])o2)SC1=Nc1ccc(Cl)c(C(=O)O)c1	14.1µM*	-2.6%	-9.9	3.1%	12.6µM*	?
O=C(CSc1nc(CCC2CCCC2)nc2ccccc12)NCc1ccc2c(c1)OCO2	-6.0%	-9.8%	10.4	-0.1%	0.3%	-0.6
Cc1ccccc1N1CC(C(=O)Nc2nnc(SCC(=O)Nc3nccs3)s2)CC1=O (stereo not drawn)	-28.5%	-1.7%	-1.2	0.8%	15.8µM*	4.5
O=[N+]([O-])c1nn(-c2ccc3c(c2)OCCO3)n(O)c1=Nc1ccccc1	-3.4%	-1.2%	6.2	-1.9%	11.2µM*	?
O=C(CN1CCCCCCC1)N/N=C/c1ccccc1F	31.6µM*	-6.2%	12.3	-1.2%	?	?
CCOC(=O)N1CCN(Cc2ccc(O)c3ncccc23)CC1	nt	nt	0.6	-3.9%	25.1µM*	nt
O=C(Cn1ncc2c1-c1ccccc1OC2)N(Cc1ccco1)C1CCCCC1	-3.1%	1.3%	-4.0	-6.6%	4.9%	21.9
CN(C)Cc1ccccc1-c1nc(NC2CCNCC2)c2ccccc2n1	nt	nt	nt	7.5%	-10.7%	nt
CCCNC(=S)N1CCC(c2nc3cc(C)c(C)cc3[nH]2)CC1	-12.2%	6.1%	8.3	2.4%	10.0%	49.3
CCNc1ncc2nc(-c3ccccc3)c(=O)n(Cc3cccs3)c2n1	nt	nt	nt	16.9%	?	nt
CCOc1ccc(/C(O)=C2\C(=O)C(=O)N(CCN(C)C)C2c2cccc(OC)c2OC)cc1Cl (stereo not drawn)	-15.0%	4.4%	-16.1	-10.5%	?	?
CCc1ccc(-c2cc(C(=O)Nn3cnnc3)c3ccccc3n2)cc1	-22.4%	1.3%	-5.7	2.2%	?	-81.7*
Cn1cnnc1SCC(=O)c1cc2ccccc2o1	nt	nt	-17.2	4.1%	?	nt
CC(C)(C)C(=O)Nc1sc2c(c1C#N)CCCCC2	-16.0%	0.0%	4.2	-4.9%	-1.6%	31.6
CCC(=O)c1ccc(OCC(O)Cn2nnc3ccccc32)cc1 (stereo not drawn)	nt	nt	-2.6[21.1 µM]	2.5%	1.0%	nt
COCCCNC(=O)c1ccc(-n2nc(C(F)(F)F)cc2-c2cccs2)cc1	14.1µM*	0.6%	3.8	13.7%	20µM*	15.8
COCC(=O)Nc1ccc(N(C)C)cc1	?	-5.6%	-7.6	-7.5%	6.6%	-80.9*
COc1cc2c(cc1OC)CN(C(=O)c1ccco1)CC2	nt	nt	5.0	-5.1%	14.1µM*	nt
CCCCCCCC/C=C\C/C=C\C/C=C\CCCC(=O)O	-0.5%	-0.3%	0.9	-2.9%	6.4%	nt
O=S(=O)(c1ccc(-c2csc(-c3cccnc3)n2)cc1)N1CCCCC1	28.2µM*	-5.6%	-5.1	9.5%	?	-23.1
COc1ccc(O[C@H]2C=C[C@@H](c3ccccc3)O[C@@H]2COC(=O)CC/C(C)=N/O[C@@H](C)CN2CCCCc3nc(C)c(C)cc32)cc1	-17.1%	-0.7%	-4.9	-10.8%	-11.7%	-82.8*
